Compound activity (PubChem)
Compounds with a hit are over-represented: about 3.9% of the library has one in this group of screens.
Platelet DG rel – inhibitors of platelet dense granule secretion, primary screen, cell-based, MLPCN, human platelets | human platelet-rich plasma, SFLLRN dense granule ATP release, luminescence | hit rate 0.22% among 300,000 | AID 1663, 2009 | inhibition, %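 (compounds screened at 7.5 µM in platelet-rich plasma)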;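 active = mean replicate score, as percent of positive control, at or above 50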
TPT1 inh – Candida albicans TPT1 enzyme inhibitors, primary screen, biochemical, fluorescence polarization; tRNA 2'-phosphotransferase TPT1 (Candida albicans SC5314); recombinant caTPT1, FP RNA substrate dephosphorylation; inhibition, % at 5 µM; hit rate 0.81% among 300,000; AID 1962, 2009;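 active = inhibition above the mean of all tested compounds plus 3 SD, set per screening campaign, cut at about 24% in these data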;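 note: plate controls were DMSO alone for no effect and ferristatin control at 100 nM for full effect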
WT yeast gro inh – growth inhibition of WT strain, primary screen, mitochondrial fusion inhibitor project, WT and mutant strains, chemical genetic | mitochondrial fusion phenotypic screen | inhibition, % at 10 µM | hit rate 2.1% among 190,000 | AID 1362, 2008; in the data active = inhibition above about 58%; tested in S. cerevisiae
PHOSPHO1 inh – PubChem AID 1565; hit rate 1.1% among 290,000; Phosphoethanolamine/phosphocholine phosphatase (Homo sapiens), Q8TCT1; inhibition, % at 13.3 µM; recombinant PHOSPHO1, absorbance phosphatase assay; in the data active = inhibition above about 60%
Target sequence (Q8TCT1 whole entry, looked up): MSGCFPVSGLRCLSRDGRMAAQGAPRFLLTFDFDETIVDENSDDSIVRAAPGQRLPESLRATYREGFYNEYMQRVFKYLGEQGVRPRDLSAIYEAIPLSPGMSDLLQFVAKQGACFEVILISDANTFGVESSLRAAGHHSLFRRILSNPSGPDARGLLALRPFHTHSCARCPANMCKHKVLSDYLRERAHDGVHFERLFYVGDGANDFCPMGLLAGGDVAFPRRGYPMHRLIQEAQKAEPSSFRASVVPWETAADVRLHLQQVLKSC
SKKanGAS inh – S. pyogenes SKKanGAS growth inhibitors in kanamycin, primary screen, streptokinase expression inhibitor project, SKKanGAS strain, BacTiter-Glo luminescence. 6 h. inhibition, % at 7.5 µM. hit rate 1.3% among 300,000. AID 1662, 2009;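 active = mean replicate score, as percent of positive control median, at least 50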;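 note: strain carries kanamycin resistance gene driven by streptokinase promoter and grows in 40 µg/ml kanamycin; loss of luminescence reflects streptokinase promoter inhibition or plain growth inhibition; 0% = median of DMSO wells and 100% = positive control at its reference dose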
Rtt109 Vps75 – inhibitors of C. albicans Rtt109/Vps75 HAT, primary screen, biochemical, ThioGlo CoA-SH fluorescence, plate reader; inhibition, % at 34.9 µM; purified Rtt109/Vps75, 4 h; AID 540336, 2011; Histone acetyltransferase RTT109 (Candida albicans (strain SC5314 / ATCC MYA-2876)), …; hit rate 0.16% among 330,000;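 active = inhibition of at least 50% in every replicate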
Target sequence (Q5AAJ8 whole entry, looked up): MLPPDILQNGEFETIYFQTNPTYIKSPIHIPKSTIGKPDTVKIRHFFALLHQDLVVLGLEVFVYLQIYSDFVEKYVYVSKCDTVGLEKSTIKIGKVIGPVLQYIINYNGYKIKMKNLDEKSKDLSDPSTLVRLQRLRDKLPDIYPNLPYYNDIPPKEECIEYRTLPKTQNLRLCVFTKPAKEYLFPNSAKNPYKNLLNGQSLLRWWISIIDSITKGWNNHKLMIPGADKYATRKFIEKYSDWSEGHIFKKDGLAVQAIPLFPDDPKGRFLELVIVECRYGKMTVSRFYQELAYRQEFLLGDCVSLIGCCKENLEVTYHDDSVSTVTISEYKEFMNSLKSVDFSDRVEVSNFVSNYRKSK
* = called active by the depositor; ? = inconclusive; · = no result shown.

SMILES | Platelet DG rel | TPT1 inh | WT yeast gro inh | PHOSPHO1 inh | SKKanGAS inh | Rtt109 Vps75
Fc1ccc(-c2csc3ncnc(N4CCc5ccccc5C4)c23)cc1 | 8.0 | -4.0 | 66.5* | 2.6 | ? | 8.1
O=[N+]([O-])c1ccc(/C=C/c2ccc3cccc(O)c3n2)cc1 | -8.5 | 3.9 | · | 22.7 | -1.3 | -1.1
N#CC1(NC(=O)COC(=O)c2ccccc2[N+](=O)[O-])CCCCC1 | -2.5 | 1.1 | · | · | 5.5 | 0.0
O=C(NCc1ccc(Cl)s1)C1CCC(=O)N(CCc2cccc(F)c2)C1 (centres undefined) | -4.0 | -3.6 | · | 22.4 | -1.5 | 6.2
COc1ccccc1OCCn1cc(/C=N/NC(=O)c2ccncc2)c2ccccc21 | 3.7 | 1.1 | · | 60.5* | -0.6 | -1.3
Cc1ccc(-c2csc(Cc3nc(-c4ccc5c(c4)CCC(=O)N5)cs3)n2)cc1 | -0.5 | 20.9 | · | 8.0 | 70.7* | 2.5
Fc1ccccc1Nc1nc2ccccc2o1 | 58.0* | 2.5 | · | 33.7 | 19.7 | -10.1
COc1ccc(C(=O)Nc2ccccc2-c2nnn(CC(=O)Nc3ccc4c(c3)OCCO4)n2)cc1 | -2.8 | -2.2 | -22.0 | 7.0 | 66.0* | -3.5
CCCn1c(N)c(N(CCOC)C(=O)c2cc(C)cc(C)c2)c(=O)[nH]c1=O | -4.1 | 1.8 | · | 14.6 | 2.0 | -2.5
CCCCOc1c(Br)cc(/C=N/O)cc1OCC | 2.4 | -3.4 | 69.0* | 2.9 | 2.5 | 19.0
OC(COc1ccc(Br)cc1)CN1CCN(c2ccccc2)CC1 (centres undefined) | 0.5 | -1.9 | · | 34.3 | 3.1 | 8.9
COc1ccc(-c2nc3c(n2O)CCCC3=O)cc1OC | 8.4 | -0.5 | 60.2* | -4.2 | 1.1 | -4.3
O=C(/C=C/c1ccc(Cl)cc1)OCC(=O)c1ccc[nH]1 | · | · | · | · | · | 2.5
CC1CCC/C(=N\NC(=S)NCc2ccccc2)C1 (centres undefined) | -1.1 | 0.6 | 14.7 | 85.0* | 1.2 | 12.1
O=C(CN1C(=O)NC2(CCCCCCC2)C1=O)NCc1ccccc1 | · | · | · | · | · | -1.7
CNC(=O)c1nn(-c2ccccc2)ccc1=O | -3.0 | -1.9 | 9.1 | 31.7 | -6.4 | -3.2
O=C(N/N=C/c1c[nH]c2ccccc12)C1CC1(c1ccccc1)c1ccccc1 (centres undefined) | -1.2 | -0.4 | 80.7* | -28.9 | 60.4* | -11.6
COc1cc(C(=O)NC(=S)Nc2ccc(Cc3ccncc3)cc2)cc(OC)c1OC | -10.8 | -0.5 | · | 2.5 | 51.0* | 7.2
Cc1csc(NC(=O)c2ccc(Cl)cc2[N+](=O)[O-])n1 | 0.1 | -2.0 | -5.7 | 9.4 | 1.2 | -9.3
CSc1ccccc1OCc1cc(C(=O)N(C)C(C)c2ccccn2)no1 (centres undefined) | -7.1 | · | · | 61.0* | -3.1 | 2.1
Clc1ccc(C[n+]2cc(-c3ccccc3)n3c2CCCCC3)c(Cl)c1 | -5.9 | -2.2 | 17.0 | 60.0* | 15.4 | 6.0
CCCc1nc2oc3c(NCCCN(C)C)ncnc3c2c2c1CCCC2 | 10.1 | -0.5 | · | 60.8* | 0.3 | -12.8
Cc1cc(C)n2c(SCC(=O)Nc3ccccc3C#N)nnc2n1 | · | · | · | · | · | -16.4
O=C(Cc1c(O)c2ccccc2oc1=O)c1ccc(C(F)(F)F)cc1 | -4.4 | -4.8 | · | 14.1 | 4.6 | 0.5
COc1ccc(CN2CCC(C(=O)c3ccc(Cl)cc3)CC2)cc1 | 10.4 | 6.7 | · | 3.1 | 0.8 | -1.6
SMILES | Platelet DG rel | TPT1 inh | WT yeast gro inh | PHOSPHO1 inh | SKKanGAS inh | Rtt109 Vps75
Cc1ccc(-c2cc(-c3ccccc3C)[nH]n2)c(O)c1 | · | -3.2 | 65.2* | -24.3 | · | 3.7
COC(=O)C(Nc1ccccc1Cl)(c1cc(C)c(O)c(C)c1)C(F)(F)F (centres undefined) | 7.5 | -2.5 | 90.3* | -10.7 | 88.4* | 0.7
CCCCn1c2ccccc2c2nnc(SCC(=O)NC3=NN=C(c4ccccc4)CS3)nc21 | -4.4 | 1.8 | 59.6* | -28.9 | 20.1 | ·
CC(=O)C[C@@H](O)CC(=O)[C@@H]1OC(=O)[C@@H](C)C/C=C\Cc2ccccc21 | · | · | · | · | · | 6.0
O=C1NC(=O)/C(=C/c2ccccc2Oc2ccc(Cl)cc2)S1 | 0.9 | -1.7 | 13.4 | 3.5 | 57.1* | -12.2
Cc1ccc(NC(=S)NCCc2ccc(F)cc2)c(C)c1 | -5.3 | -1.1 | 40.1 | 28.0 | -1.2 | 1.8
Cc1occc1C(=O)N/N=C/C=C/c1ccc(N(C)C)cc1 | -2.0 | 14.5 | · | 28.7 | -4.5 | -140.5
O=C1NC(=S)S/C1=C\c1cc2ccccc2nc1N1CCCCC1 | -1.0 | 1.8 | · | 27.3 | 40.6 | 15.3
CC(C)Oc1ccc(N2CC(C(=O)NC3=NCCS3)CC2=O)cc1 (centres undefined) | -10.9 | -3.1 | 11.3 | 64.2* | -3.0 | 1.1
O=C(O)c1cccc(Nc2ccnc(Nc3cccc(C(=O)O)c3)n2)c1 | · | -3.2 | · | 27.0 | 2.8 | -2.5
O=C(CNC(=O)c1cccs1)NCC(=O)OCc1ccccc1Cl | 2.5 | 3.0 | -5.6 | 39.3 | -3.1 | 3.2
O=C1/C(=C\c2ccc3c(c2)OCO3)CCC/C1=C/c1ccc2c(c1)OCO2 | 14.0 | 11.2 | -2.1 | 0.9 | 10.3 | -2.1
C=C(C)C1Cc2c(C)nn(-c3cccc4cccnc34)c2C1 (centres undefined) | 4.4 | 5.3 | · | 45.9 | 4.3 | 4.3
COc1cc(/C=C/c2ccc(O)cc2)cc(OC)c1 | 2.5 | 4.8 | 58.4* | 27.7 | 10.7 | -2.6
O=C(NC(=S)N1CCN(c2nc(-c3ccccc3)cs2)CC1)c1cccnc1 | -0.8 | 1.7 | 44.4 | 4.7 | 78.8* | 5.7
CCc1cc2c(=O)c(-c3cscn3)coc2cc1OC | · | · | · | 2.9 | · | ·
CC1CCCC(C)N1C(=O)COC(=O)CNC(=O)c1ccc(Cl)cc1Cl (centres undefined) | 3.5 | -0.7 | · | · | -4.2 | 4.9
Cc1cc(Nc2ccccc2)nc2cc(O)ccc12 | 9.1 | -2.0 | 62.3* | -3.7 | -1.9 | 19.8
Nc1ccccc1N=c1ssnc1Cl | · | · | 2.1 | 42.1 | · | 16.8
CCCCCC(=O)Nc1nc(C)c(-c2csc(Nc3cc(Cl)ccc3C)n2)s1 | -3.7 | 4.8 | -9.1 | 69.6* | 14.3 | -3.6
Cc1ccc(S(=O)(=O)N2CCOCC2)cc1NC(=O)c1cc2c(s1)CCC2 | 6.2 | -5.1 | -10.8 | 18.6 | -4.2 | -5.8
